Results published in PubChem BioAssay.
Calls of active or inactive are those of the source.

What was measured:
[1] = small molecules captured by biotinylated probe aFSTL3 – biochemical, small-molecule microarray, fluorescence 635/667, stem cell growth factor project, primary screen (AID 1064); conditions: higher = more signal;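 further: measures binding of the biotinylated anti-FSTL3 antibody to printed compounds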
[2] = binders from COS7 lysate, DM2A8 probe, primary screen, torsin A project, cell lysate, small-molecule microarray, fluorescence 635/667 (AID 1065); conditions: higher = more signal, COS7 lysate expressing mutant human TOR1A
[3] = small molecules captured by biotinylated probe aFGF2 – biochemical, small-molecule microarray, fluorescence 635/667, stem cell growth factor project, primary screen (AID 1067); conditions: higher = more signal;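 further: measures binding of biotinylated aFGF2 protein to printed compounds on slides; z-score merges feature fluorescence and signal-to-noise across triplicate slides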
[4] = small molecules captured by biotinylated probe aFGF10 – biochemical, small-molecule microarray, fluorescence 635/667, stem cell growth factor project, primary screen (AID 1071); conditions: higher = more signal;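 further: score merges 667 nm spot intensity and signal to noise from triplicate slides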
[5] = target: Neurogenic locus notch homolog protein 2 (Homo sapiens) (UniProt Q04721); assay: small molecules binding Notch2 protein – biochemical, small-molecule microarray, 635 nm fluorescence, stem cell growth factors, primary screen (AID 1073); conditions: higher = more signal
Chain of Neurogenic locus notch homolog protein 2 (Homo sapiens) (Q04721 whole entry, looked up, canonical isoform): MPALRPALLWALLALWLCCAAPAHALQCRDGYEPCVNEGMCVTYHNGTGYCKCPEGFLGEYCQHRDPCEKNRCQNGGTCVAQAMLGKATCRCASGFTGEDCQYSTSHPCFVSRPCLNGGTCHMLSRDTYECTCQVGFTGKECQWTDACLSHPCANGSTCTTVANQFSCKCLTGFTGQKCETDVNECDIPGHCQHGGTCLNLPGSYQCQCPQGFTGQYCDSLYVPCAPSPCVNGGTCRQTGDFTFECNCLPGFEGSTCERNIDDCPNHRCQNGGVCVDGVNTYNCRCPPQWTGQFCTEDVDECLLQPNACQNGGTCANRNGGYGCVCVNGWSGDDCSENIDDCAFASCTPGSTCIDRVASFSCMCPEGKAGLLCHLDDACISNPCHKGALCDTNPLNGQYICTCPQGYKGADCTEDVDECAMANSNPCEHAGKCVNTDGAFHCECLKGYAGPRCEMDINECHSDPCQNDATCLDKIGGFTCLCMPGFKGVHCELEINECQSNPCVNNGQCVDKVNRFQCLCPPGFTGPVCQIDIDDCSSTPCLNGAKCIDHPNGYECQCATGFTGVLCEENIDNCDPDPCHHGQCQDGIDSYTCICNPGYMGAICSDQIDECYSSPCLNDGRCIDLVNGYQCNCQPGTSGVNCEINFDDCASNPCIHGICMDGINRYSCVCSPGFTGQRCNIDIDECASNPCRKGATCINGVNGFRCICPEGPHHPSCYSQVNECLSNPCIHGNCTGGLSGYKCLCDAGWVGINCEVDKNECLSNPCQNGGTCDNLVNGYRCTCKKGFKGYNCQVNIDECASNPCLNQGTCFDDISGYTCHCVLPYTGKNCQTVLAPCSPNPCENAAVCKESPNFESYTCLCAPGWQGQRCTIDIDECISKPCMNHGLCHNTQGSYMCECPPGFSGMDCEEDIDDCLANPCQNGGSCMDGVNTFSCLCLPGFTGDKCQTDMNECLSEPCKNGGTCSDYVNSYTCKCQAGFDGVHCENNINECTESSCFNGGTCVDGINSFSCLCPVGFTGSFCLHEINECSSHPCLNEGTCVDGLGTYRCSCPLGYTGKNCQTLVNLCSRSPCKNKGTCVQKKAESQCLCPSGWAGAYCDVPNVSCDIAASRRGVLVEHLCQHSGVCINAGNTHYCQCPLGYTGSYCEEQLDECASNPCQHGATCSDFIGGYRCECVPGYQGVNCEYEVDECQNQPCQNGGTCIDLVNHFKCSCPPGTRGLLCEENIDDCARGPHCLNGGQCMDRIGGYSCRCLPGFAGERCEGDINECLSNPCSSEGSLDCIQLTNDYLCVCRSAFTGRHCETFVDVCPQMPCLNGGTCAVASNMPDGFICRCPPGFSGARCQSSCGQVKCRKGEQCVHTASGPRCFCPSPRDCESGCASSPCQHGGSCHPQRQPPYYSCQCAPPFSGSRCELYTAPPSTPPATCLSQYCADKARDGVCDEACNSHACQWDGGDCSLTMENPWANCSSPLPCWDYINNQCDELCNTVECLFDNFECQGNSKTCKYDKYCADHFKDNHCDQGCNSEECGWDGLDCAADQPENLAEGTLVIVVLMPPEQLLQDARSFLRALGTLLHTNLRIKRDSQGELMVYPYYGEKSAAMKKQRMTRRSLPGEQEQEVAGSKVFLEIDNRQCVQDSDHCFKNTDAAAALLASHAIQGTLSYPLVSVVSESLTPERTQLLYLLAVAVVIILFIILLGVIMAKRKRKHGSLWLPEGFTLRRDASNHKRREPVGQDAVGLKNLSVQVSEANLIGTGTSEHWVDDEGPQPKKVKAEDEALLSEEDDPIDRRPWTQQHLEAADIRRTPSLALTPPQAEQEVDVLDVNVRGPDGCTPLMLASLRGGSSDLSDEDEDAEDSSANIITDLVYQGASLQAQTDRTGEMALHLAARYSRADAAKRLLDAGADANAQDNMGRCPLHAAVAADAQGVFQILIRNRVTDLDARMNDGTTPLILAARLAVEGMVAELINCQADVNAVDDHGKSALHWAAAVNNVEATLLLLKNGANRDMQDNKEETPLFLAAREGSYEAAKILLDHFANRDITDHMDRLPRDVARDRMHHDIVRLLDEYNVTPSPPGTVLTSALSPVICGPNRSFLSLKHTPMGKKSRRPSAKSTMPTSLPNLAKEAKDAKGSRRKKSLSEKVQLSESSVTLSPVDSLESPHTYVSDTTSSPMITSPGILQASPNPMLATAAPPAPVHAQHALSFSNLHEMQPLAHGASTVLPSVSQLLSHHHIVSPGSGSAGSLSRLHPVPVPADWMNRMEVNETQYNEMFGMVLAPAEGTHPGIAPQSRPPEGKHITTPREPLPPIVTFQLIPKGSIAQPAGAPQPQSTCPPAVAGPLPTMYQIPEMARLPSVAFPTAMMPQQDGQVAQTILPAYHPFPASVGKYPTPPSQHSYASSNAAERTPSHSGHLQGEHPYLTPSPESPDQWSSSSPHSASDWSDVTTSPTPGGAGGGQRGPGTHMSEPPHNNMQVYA

[6] = target: Pro-neuregulin-1, membrane-bound isoform (Homo sapiens) (UniProt Q02297); assay: small molecules binding neuregulin-1 protein – biochemical, small-molecule microarray, fluorescence 635/667, psychiatric disease protein project, primary screen (AID 1075); conditions: NRG1 binding, 635 nm fluorescence, higher = more signal;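 further: score combines 667 nm spot fluorescence with signal to noise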
Chain of Pro-neuregulin-1, membrane-bound isoform (Homo sapiens) (Q02297 whole entry, looked up, the tested form may be a part, canonical isoform): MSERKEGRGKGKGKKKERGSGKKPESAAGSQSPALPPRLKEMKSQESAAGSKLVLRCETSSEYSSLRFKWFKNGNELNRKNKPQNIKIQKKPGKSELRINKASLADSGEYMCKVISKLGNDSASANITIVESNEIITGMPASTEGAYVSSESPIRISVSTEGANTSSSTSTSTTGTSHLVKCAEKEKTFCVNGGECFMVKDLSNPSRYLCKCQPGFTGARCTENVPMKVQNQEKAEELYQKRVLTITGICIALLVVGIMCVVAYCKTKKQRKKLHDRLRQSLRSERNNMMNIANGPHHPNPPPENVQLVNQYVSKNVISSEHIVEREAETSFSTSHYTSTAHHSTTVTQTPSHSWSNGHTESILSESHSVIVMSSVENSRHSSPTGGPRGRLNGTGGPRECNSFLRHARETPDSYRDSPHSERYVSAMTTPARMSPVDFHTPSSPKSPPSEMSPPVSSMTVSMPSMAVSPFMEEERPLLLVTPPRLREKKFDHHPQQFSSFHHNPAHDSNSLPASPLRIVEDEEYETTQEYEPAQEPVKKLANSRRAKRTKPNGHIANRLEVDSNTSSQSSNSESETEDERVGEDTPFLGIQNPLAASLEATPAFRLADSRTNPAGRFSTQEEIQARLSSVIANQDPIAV

[7] = tested on: Neuregulin-1 EGF-like domain; assay: small molecules binding NRG1 EGF domain – biochemical, small-molecule microarray, 635 nm fluorescence, primary screen (AID 1081); conditions: higher = more signal;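 further: binding of the protein to compounds printed on small-molecule microarray slides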
[8] = FRG1 expression reporter modulators in myotubes – cell-based, C2C12 myotubes, firefly/Renilla luciferase, luminescence, FRG1 inhibition for FSHD, primary screen (AID 1084); conditions: FRG1 promoter luciferase, higher = more signal, called active from +8 up or from −8 down
[9] = small molecules captured by biotinylated probe aFST – biochemical, small-molecule microarray, fluorescence 635/667, stem cell growth factor project, primary screen (AID 1086); conditions: higher = more signal;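 further: score merges 667 nm fluorescence with signal-to-noise of each printed compound spot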
[10] = binders of probe aHhip on microarray, primary screen, stem cell growth factor project, biochemical, small-molecule microarray, fluorescence 635/667 (AID 1087); conditions: higher = more signal;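 further: score merges spot fluorescence at 667nm with spot signal to noise ratio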
[11] = tested on: PRMT1 (protein arginine N-methyltransferase 1); assay: small molecules binding arginine methyltransferase PRMT1 – biochemical, small-molecule microarray, 635 nm fluorescence, primary screen (AID 1088); conditions: higher = more signal;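 further: binding of Prmt1 protein to compounds spotted on small-molecule microarray slides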
[12] = growth effects on S. cerevisiae YJM789 – YJM789 clinical isolate, OD600, 24 h, basal, primary screen (AID 1089); conditions: higher = more signal, called active from +8 up or from −8 down;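 further: growth of clinical yeast isolate S. cerevisiae YJM 789 seeded 1000 cells per well; test concentration not given here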
[13] = S. pombe growth modifiers, basal conditions – strain 972, OD600, 24 h, no modulator, primary screen (AID 1090);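 further: basal condition with compound alone and no growth modifier present; test concentration not given here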; conditions: S. pombe 972 growth, higher = more signal, called active from +8 up or from −8 down
[14] = budding yeast growth modifiers under rapamycin – strain BY4716, OD600, 96 h, primary screen (AID 1091); further: test concentration not given here; conditions: S. cerevisiae BY4716 + rapamycin, higher = more signal, called active from +8 up or from −8 down
[15] = target: Torsin-1A-interacting protein 2 (Homo sapiens) (UniProt Q8NFQ8); assay: small molecules binding lysate-expressed LULL1 – cell lysate, human LULL1 lysate, 635/667 nm fluorescence, primary screen (AID 1092); conditions: small-molecule microarray, hLULL1 lysate binding, 635 nm fluorescence; higher = more signal;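 further: probe is lysate of COS7 cells overexpressing human LULL1; score merges per-feature 667 nm fluorescence with signal-to-noise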
Chain of Torsin-1A-interacting protein 2 (Homo sapiens) (Q8NFQ8 whole entry, looked up): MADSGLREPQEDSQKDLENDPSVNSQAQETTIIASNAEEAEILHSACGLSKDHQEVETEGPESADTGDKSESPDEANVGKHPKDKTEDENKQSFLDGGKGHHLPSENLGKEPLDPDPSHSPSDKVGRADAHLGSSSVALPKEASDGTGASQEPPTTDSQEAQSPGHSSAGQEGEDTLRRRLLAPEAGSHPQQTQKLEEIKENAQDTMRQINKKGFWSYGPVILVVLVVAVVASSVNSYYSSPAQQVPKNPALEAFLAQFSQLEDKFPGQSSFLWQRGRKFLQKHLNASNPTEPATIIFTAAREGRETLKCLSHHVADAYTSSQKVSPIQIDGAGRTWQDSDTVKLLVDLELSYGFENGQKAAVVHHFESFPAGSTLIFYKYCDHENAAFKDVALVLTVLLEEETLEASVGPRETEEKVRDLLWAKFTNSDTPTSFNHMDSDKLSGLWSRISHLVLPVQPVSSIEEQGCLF

[16] = optical density change of DRC41 E. coli – strain DRC41, OD650, 24 h, E. coli filamentation project, primary screen (AID 1093);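 further: MC1000 strain lacking acrAB efflux and sulA so SOS filamentation is blocked; test concentration not given here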; conditions: E. coli DRC41 growth, higher = more signal, called active from +8 up or from −8 down
[17] = probe aLefty2 binding to arrayed compounds – biochemical, biotinylated probe, 635/667 nm fluorescence, primary screen (AID 1094); conditions: small-molecule microarray, higher = more signal;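 further: score merges spot fluorescence near 667 nm with spot signal-to-noise ratio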
[18] = tested on: Noggin (protein binding on small-molecule microarray); assay: small molecules binding Noggin protein – biochemical, 635/667 nm fluorescence, primary screen (AID 1095); conditions: 635 nm fluorescence, higher = more signal;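 further: score merges 667 nm feature fluorescence with signal to noise over triplicate slides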
[19] = target: Neurogenic locus notch homolog protein 3 (Homo sapiens) (UniProt Q9UM47); assay: small molecules binding NOTCH3 protein – biochemical, 635/667 nm fluorescence, primary screen (AID 1096); conditions: small-molecule microarray, 635 nm fluorescence, higher = more signal
[20] = probe aEGFR binding to arrayed compounds – biochemical, biotinylated probe, 635/667 nm fluorescence, primary screen (AID 1097); conditions: small-molecule microarray, higher = more signal;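 further: probe is a biotinylated anti-EGFR antibody binding compounds printed on slides; score combines fluorescence near 667 nm and signal to noise of each spot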

CCCN1C(=O)[C@@]2(c3ccc([N+](=O)[O-])cc3)CC(=O)N(CC34CC5CC(CC(C5)C3)C4)[C@@H]2c2ccc(CO)cc21
composite z-score [1]: 0.402
composite z-score [2]: -0.519
composite z-score [3]: -0.165
composite z-score [4]: -0.046
composite z-score [5]: -0.421
composite z-score [6]: 0.0413
composite z-score [7]: -0.58
z-score [8]: 0.244 (inactive)
composite z-score [9]: -0.103
composite z-score [10]: -0.213
composite z-score [11]: -0.247
z-score [12]: -0.962 (inactive)
z-score [13]: -0.365 (inactive)
z-score [14]: -1.93 (inactive)
composite z-score [15]: 0.162
z-score [16]: -0.19 (inactive)
composite z-score [17]: -0.0099
composite z-score [18]: 0.047
composite z-score [19]: -0.184
composite z-score [20]: 0.142

C=C(CCCC)/C(=C/C[C@H](OC(=O)c1ccncc1)c1ccc(OCCO)cc1)c1cnc2ccccc2c1
composite z-score [1]: 0.102
composite z-score [2]: 1.23
composite z-score [3]: -0.121
composite z-score [4]: 0.322
composite z-score [5]: 1.12
composite z-score [6]: 1.33
composite z-score [7]: 1.23
z-score [8]: -0.791 (inactive)
composite z-score [9]: 0.402
composite z-score [10]: -0.124
composite z-score [11]: 1.51
z-score [12]: 0.144 (inactive)
z-score [13]: -2.06 (inactive)
z-score [14]: 0.199 (inactive)
composite z-score [15]: 1.26
z-score [16]: 0.7 (inactive)
composite z-score [17]: -0.0306
composite z-score [18]: 1.17
composite z-score [19]: 1.09
composite z-score [20]: 0.0129

C=CCOC(=O)[C@H]1[C@@H]2C(=O)O[C@@H](c3ccccc3)[C@@H](c3ccccc3)N2[C@@H](c2ccc(OCCOC(=O)[C@H]3C[C@H]4C(=O)N[C@@H](CC(C)C)C(=O)N4[C@H]3c3ccc(O)cc3)cc2)[C@]12C(=O)Nc1ccccc12
composite z-score [1]: -0.109
composite z-score [2]: 1.34
composite z-score [3]: -0.079
composite z-score [4]: 0.868
composite z-score [5]: 1.46
composite z-score [6]: 1.45
composite z-score [7]: 1.43
z-score [8]: -0.0648 (inactive)
composite z-score [9]: 0.174
composite z-score [10]: 0.213
composite z-score [11]: 1.53
z-score [12]: 2.24 (inactive)
z-score [13]: 1.47 (inactive)
z-score [14]: 3.92 (inactive)
composite z-score [15]: 2.42
z-score [16]: 0.0375 (inactive)
composite z-score [17]: -0.084
composite z-score [18]: 0.993
composite z-score [19]: 1.08
composite z-score [20]: 0.11

CC(C)=CCCC(C)=CC(O)C1C=CC2C(=O)NC(=O)C2N1Nc1ccc(Cl)cc1Cl (stereo not given)
composite z-score [1]: 0.235
composite z-score [2]: 0.401
composite z-score [3]: 0.234
composite z-score [4]: 0.214
composite z-score [5]: 0.933
composite z-score [6]: 1.86
composite z-score [7]: 0.915
z-score [8]: 1.89 (inactive)
composite z-score [9]: 0.901
composite z-score [10]: 0.0373
composite z-score [11]: 0.258
z-score [12]: -0.835 (inactive)
z-score [13]: -4.51 (inactive)
z-score [14]: 0.279 (inactive)
composite z-score [15]: 2.31
z-score [16]: -2.06 (inactive)
composite z-score [17]: 0.17
composite z-score [18]: -0.218
composite z-score [19]: 0.845
composite z-score [20]: -0.0904

CCOc1cc(C(O)C2C=CC3C(=O)N(c4ccccc4)C(=O)C3N2Nc2ccccc2F)ccc1O (stereo not given)
composite z-score [1]: 2.51
composite z-score [2]: 0.112
composite z-score [3]: 0.252
composite z-score [4]: 0.334
composite z-score [5]: 0.935
composite z-score [6]: 2.06
composite z-score [7]: 1.37
z-score [8]: 0.118 (inactive)
composite z-score [9]: 1.51
composite z-score [10]: 0.02
composite z-score [11]: 0.196
z-score [12]: 1.54 (inactive)
z-score [13]: -0.428 (inactive)
z-score [14]: 1.81 (inactive)
composite z-score [15]: 3.01
z-score [16]: -0.199 (inactive)
composite z-score [17]: 0.615
composite z-score [18]: -0.596
composite z-score [19]: 0.0983
composite z-score [20]: 0.561

Cc1ccc(S[C@]2(C(=O)NC3CC3)CC(=O)N(C(C)C)[C@@H]2c2ccc(CO)cc2I)cc1
composite z-score [1]: -0.113
composite z-score [2]: 0.38
composite z-score [3]: -0.0234
composite z-score [4]: 0.0084
composite z-score [5]: -0.372
composite z-score [6]: 1.89
composite z-score [7]: 1.07
z-score [8]: -0.0443 (inactive)
composite z-score [9]: 0.933
composite z-score [10]: -0.318
composite z-score [11]: 1.27
z-score [12]: -0.812 (inactive)
z-score [13]: -2.43 (inactive)
z-score [14]: -0.2 (inactive)
composite z-score [15]: 2.83
z-score [16]: -1.34 (inactive)
composite z-score [17]: -0.0865
composite z-score [18]: -0.294
composite z-score [19]: 0.624
composite z-score [20]: -0.196

O=C1O[C@@H](c2ccccc2)[C@@H](c2ccccc2)N2[C@@H](c3ccc(OCCO)cc3)[C@]3(C(=O)Nc4ccc(C#CCCO)cc43)[C@@H](C(=O)O)[C@H]12
composite z-score [1]: 1.47
composite z-score [2]: 0.431
composite z-score [3]: 0.213
composite z-score [4]: 0.749
composite z-score [5]: 0.882
composite z-score [6]: 1.46
composite z-score [7]: 1.24
z-score [8]: -1.75 (inactive)
composite z-score [9]: 1.9
composite z-score [10]: 0.102
composite z-score [11]: 1.53
z-score [12]: 0.659 (inactive)
z-score [13]: 0.799 (inactive)
z-score [14]: -0.261 (inactive)
composite z-score [15]: 2.68
z-score [16]: 0.543 (inactive)
composite z-score [17]: 1.03
composite z-score [18]: 1.31
composite z-score [19]: 1.04
composite z-score [20]: 0.853

O=C1O[C@H](c2ccccc2)[C@H](c2ccccc2)N2[C@H]1[C@@H](C(=O)N1CCN(c3ncccn3)CC1)[C@]1(C(=O)Nc3ccc(C#CCCO)cc31)[C@H]2c1ccc(O)cc1
composite z-score [1]: -0.153
composite z-score [2]: -0.162
composite z-score [3]: 0.0033
composite z-score [4]: 0.597
composite z-score [5]: 1.01
composite z-score [6]: 1.71
composite z-score [7]: 0.979
z-score [8]: 1.34 (inactive)
composite z-score [9]: 0.0354
composite z-score [10]: 0.0373
composite z-score [11]: 0.738
z-score [12]: 0.515 (inactive)
z-score [13]: -0.443 (inactive)
z-score [14]: 1.18 (inactive)
composite z-score [15]: 2.92
z-score [16]: -0.778 (inactive)
composite z-score [17]: -0.0784
composite z-score [18]: 0.283
composite z-score [19]: 0.504
composite z-score [20]: -0.004

CCCC=C(CCC)[C@@H](NC(=O)OCC(C)C)c1ccc(C(=O)OC)cc1
composite z-score [1]: -0.443
composite z-score [2]: 0.477
composite z-score [3]: -0.0596
composite z-score [4]: 0.161
composite z-score [5]: 0.638
composite z-score [6]: 0.224
composite z-score [7]: 0.362
z-score [8]: -0.705 (inactive)
composite z-score [9]: 0.107
composite z-score [10]: 2.35
composite z-score [11]: 0.586
z-score [12]: -0.245 (inactive)
z-score [13]: 0.354 (inactive)
z-score [14]: -0.894 (inactive)
composite z-score [15]: 0.893
z-score [16]: 0.0664 (inactive)
composite z-score [17]: 0.0506
composite z-score [18]: 0.421
composite z-score [19]: 0.621
composite z-score [20]: -0.123

O=C(NC1CC1)[C@@H]1c2ccccc2C(=O)N(CC23CC4CC(CC(C4)C2)C3)[C@H]1c1ccc(CO)cc1
composite z-score [1]: -0.314
composite z-score [2]: 0.179
composite z-score [3]: 0.0319
composite z-score [4]: 0.581
composite z-score [5]: 1.44
composite z-score [6]: 0.264
composite z-score [7]: 1.29
z-score [8]: -3.56 (inactive)
composite z-score [9]: 0.556
composite z-score [10]: -0.0645
composite z-score [11]: 1.53
z-score [12]: -0.706 (inactive)
z-score [13]: -0.682 (inactive)
z-score [14]: -0.437 (inactive)
composite z-score [15]: 3.15
z-score [16]: -0.103 (inactive)
composite z-score [17]: -0.2
composite z-score [18]: 1.47
composite z-score [19]: 1.02
composite z-score [20]: 0.0201

COC(=O)[C@]1(Cc2ccccc2)N=C(c2ccc(OCCCO)cc2)O[C@@H]1c1ccccc1CN=[N+]=[N-]
composite z-score [1]: 0.278
composite z-score [2]: -0.235
composite z-score [3]: -0.0266
composite z-score [4]: -0.214
composite z-score [5]: 0.582
composite z-score [6]: 0.718
composite z-score [7]: 1.29
z-score [8]: 1.48 (inactive)
composite z-score [9]: 0.693
composite z-score [10]: -0.134
composite z-score [11]: 1.56
z-score [12]: 0.738 (inactive)
z-score [13]: 0.237 (inactive)
z-score [14]: 34.8 (active)
composite z-score [15]: 2.34
z-score [16]: -0.156 (inactive)
composite z-score [17]: 0.0647
composite z-score [18]: 0.615
composite z-score [19]: 0.399
composite z-score [20]: -0.0967
